Whole data set: some 39,000 sequences, median “fluorescence intensity (a.u.)” near 4,300, cut for the highest 2% near 39,000. This excerpt belongs to a sample that is enriched for the highest values.

The assay deals with T1, OsSMF1 (Oryza sativa, UniProt Q6ZLB0 1-436).
T1 sequence: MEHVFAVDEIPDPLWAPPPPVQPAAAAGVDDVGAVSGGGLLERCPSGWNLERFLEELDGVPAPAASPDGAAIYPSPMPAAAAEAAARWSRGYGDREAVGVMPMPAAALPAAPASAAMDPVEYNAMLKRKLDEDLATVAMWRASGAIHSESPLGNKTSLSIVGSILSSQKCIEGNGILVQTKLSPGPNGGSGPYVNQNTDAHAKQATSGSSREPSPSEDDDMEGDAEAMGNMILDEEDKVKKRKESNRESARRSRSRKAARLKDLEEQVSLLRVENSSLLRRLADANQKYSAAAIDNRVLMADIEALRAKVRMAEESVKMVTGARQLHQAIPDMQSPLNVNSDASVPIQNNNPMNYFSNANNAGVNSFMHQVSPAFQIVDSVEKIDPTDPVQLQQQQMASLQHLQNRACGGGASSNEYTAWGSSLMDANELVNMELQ
Put plainly: protein-binding microarray (RPBM); PBS, 2% BSA, 51.3 ng/ul salmon testes DNA, 50 uM zinc acetate, 200 nM TF, 25 C, 1 h; high values mean tight binding. Conditions: protein: recombinant; tags: N-terminal polyhistidine and DsRed monomer fusion (pET32a); chain copies: 2; label: CyDye5-dUTP incorporated in the synthesized complementary strand; 3' TTTTT single-stranded linker to array surface; dsDNA, one strand shown. In a few lines:
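Polyhistidine-tagged DsRed fusions of transcription factors, joined at the N-terminus, were expressed in E. coli BL21-CodonPlus and isolated on Ni–NTA. They were incubated at 200 nM for 1 h at 25 °C on a custom Agilent array, double-stranded and BSA-blocked, in PBS with 2% BSA, salmon testes DNA and 50 µM zinc acetate. The binding signal is per-feature fluorescence intensity (arbitrary units) read on an Axon 4000B scanner after washing.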
Take “AGACCGCTCGCGCGTACGTGACGCGATCGGGCAGCGCGGGCGGAGTCACCTAGTGCAG”: the binding signal was 4060 fluorescence intensity (a.u.). For the sequence “AACTAATGAATAGTGTGACGTATTGCCGAAATTTCTCAACCGGAGTCACCTAGTGCAG”, the binding signal is 7380 fluorescence intensity (a.u.). The value for “TTTGTCTATAAATTTAGTCAAACTTGAAACAATTTGATTTCGGAGTCACCTAGTGCAG” was 14600 fluorescence intensity (a.u.). Regarding “CATATATGGACAGGCAACGGCATGTCGTGTTCGTACAAATCGGAGTCACCTAGTGCAG”, the binding signal was 3190 fluorescence intensity (a.u.). As to “GGAGGCGGCGGCGACGAGGAGGGGCGTGGGCGGCGGCGGCCGGAGTCACCTAGTGCAG”, the binding signal is 3660 fluorescence intensity (a.u.). With “GCAGCTGAAGTGGACCTGTCAGCAAGTAAAGCCAAGAGGCCGGAGTCACCTAGTGCAG”, the binding signal is 3470 fluorescence intensity (a.u.). As for “ATGAAAGGGAATGTGTGGTGGAGGAGGTGGCTGAGAGATTCGGAGTCACCTAGTGCAG”, the binding signal is 3340 fluorescence intensity (a.u.). On to “CTTCAGTCCCGGTTGGTAAGGCTCAGCCGGCCACGTGGCTCGGAGTCACCTAGTGCAG”, for which the binding signal was 17200 fluorescence intensity (a.u.). On to “TATAAATTTGGACACATATATGAAACACATATATTGATCCCGGAGTCACCTAGTGCAG”, for which the binding signal is 30400 fluorescence intensity (a.u.). The result for “ACATCCTATCCCGTGCATTGAATCAGCATTGTACAGCAAACGGAGTCACCTAGTGCAG” reads 3370 fluorescence intensity (a.u.); that for “CTGCCTCCTGTTCGCGCTCCACGCCACCACTGCCGACGAGCGGAGTCACCTAGTGCAG”, 4300 fluorescence intensity (a.u.).

As for “TTTAGAATACTGCTCATACGTCAGTAACAAAGTCACACGACGGAGTCACCTAGTGCAG”, the binding signal was 3880 fluorescence intensity (a.u.).

Turning to “CAGCCGGGCCCACGTGTCAGTGAGTGCGTGACGCGTCAGCCGGAGTCACCTAGTGCAG”, the binding signal was 15200 fluorescence intensity (a.u.). The value for “TGCTGCTCTTGACACCACGTCGTTGCTGCCCTGCTTCCACCGGAGTCACCTAGTGCAG” was 3810 fluorescence intensity (a.u.); that for “CATATAACAAGTGACTGGCACACAAACCCACAATGAAGTGCGGAGTCACCTAGTGCAG” was 43500 fluorescence intensity (a.u.). Consider “TTACATACTGTATCATACTGACGTCAACGTATAATATTCCCGGAGTCACCTAGTGCAG”, for which the binding signal is 8340 fluorescence intensity (a.u.). With “CACCAAACCCCAACCCACCTCCAGGTCATCCACCCACATCCGGAGTCACCTAGTGCAG”, the binding signal was 3900 fluorescence intensity (a.u.). For the sequence “ATCGTGATGCAAATGTCGAACTTGGAAGATATCCATGGATCGGAGTCACCTAGTGCAG”, the binding signal was 39000 fluorescence intensity (a.u.). Take “CGTCCGGCGTCGGCGTGGACGGGTCGGCGCGGCGCCCCACCGGAGTCACCTAGTGCAG”: the binding signal was 3650 fluorescence intensity (a.u.). Consider “CCTAGCCCTCCTCCTACTCCTCTGCAATGGTAGATTGCGCCGGAGTCACCTAGTGCAG”, for which the binding signal is 47700 fluorescence intensity (a.u.).

With “GGGAGGACGAAGGAACGCCAATACCGACATTGCTCAAGCTCGGAGTCACCTAGTGCAG”, the binding signal is 65300 fluorescence intensity (a.u.). For “CCCTGTCCTGAAACGCCGTGACGGCTTCTCCTTCTCCCTCCGGAGTCACCTAGTGCAG”, the binding signal was 8960 fluorescence intensity (a.u.). As for “GTCTTCACAAATCCGATGACGCCACGTCATCTATCCGGCCCGGAGTCACCTAGTGCAG”, the binding signal is 46400 fluorescence intensity (a.u.). On to “CGCTACCGTGGCATGCCACGTCACCGGATGGAGCGGGTCGCGGAGTCACCTAGTGCAG”, for which the binding signal was 20100 fluorescence intensity (a.u.).

Consider “CAACAATACAGTTATTGGTAATTACAAGCTACTAGTATACCGGAGTCACCTAGTGCAG”, for which the binding signal was 18600 fluorescence intensity (a.u.).

On to “AGAACCTTCCGCGCTTCCGTGCTCCCCACCGCCACCTCGCCGGAGTCACCTAGTGCAG”, for which the binding signal is 3430 fluorescence intensity (a.u.).

Take “AATAAGTAAGGTGGTTTTAAAATTTGGGGAGAGCTAACAGCGGAGTCACCTAGTGCAG”: the binding signal was 39100 fluorescence intensity (a.u.).

On to “TGAACCTCGAAGATGCAAATATGTAGTAGTACGTAGGTCCCGGAGTCACCTAGTGCAG”, for which the binding signal was 3310 fluorescence intensity (a.u.). Turning to “TCGATTCCAGCTGTGGCACCCATAGAGAAATGAGCCCGTCCGGAGTCACCTAGTGCAG”, the binding signal was 56300 fluorescence intensity (a.u.).

On to “TTGTATTTTGGAAATATGACGCATTAGATGTTTTATATATCGGAGTCACCTAGTGCAG”, for which the binding signal was 3570 fluorescence intensity (a.u.). The value for “GAGGACATGCATGTGCAAGGGGAGCAGGTGGGGTAAAATGCGGAGTCACCTAGTGCAG” was 45500 fluorescence intensity (a.u.); that for “GGGTGAAGCGTCGCGCGGCGCGCCGTGGCGTGGCGTGGCGCGGAGTCACCTAGTGCAG” was 6090 fluorescence intensity (a.u.); that for “ATTTGTAAACAATGTTACTATCACTTTATCAGATGAAGAACGGAGTCACCTAGTGCAG” was 34600 fluorescence intensity (a.u.). “CCTCGGGGAGGGCGTGGCAAGCGGCACGCGTGGCGGGGAGCGGAGTCACCTAGTGCAG”: the binding signal is 5890 fluorescence intensity (a.u.). Regarding “GTCCCGCGCATTGGCGACGCGCGACCGGCACGGTCCCGCACGGAGTCACCTAGTGCAG”, the binding signal was 13500 fluorescence intensity (a.u.). The value for “ATTTACTGCCTATTCGTGAGTTGGTCCTCCTGACTCTGACCGGAGTCACCTAGTGCAG” was 3750 fluorescence intensity (a.u.); that for “ACAATTTTAATGAAATCGTACATTATACTATATATGTTTTCGGAGTCACCTAGTGCAG” was 3150 fluorescence intensity (a.u.). For the sequence “TCTCTCTCATCCTTCCAATCGATCTCCTCGACCTGCTATGCGGAGTCACCTAGTGCAG”, the binding signal is 3440 fluorescence intensity (a.u.). On to “GCCGCCGCCGCCGTCTGCACCCGCGTCAGCGCTCCACAAACGGAGTCACCTAGTGCAG”, for which the binding signal was 3440 fluorescence intensity (a.u.).

Consider “GTCGGCCCATGAATATGCTGACGTCACTTTTGAGCCCACTCGGAGTCACCTAGTGCAG”, for which the binding signal was 36600 fluorescence intensity (a.u.). Take “AAATAGCCAAGCCATATCATCTCATCCATATCATAATCGGCGGAGTCACCTAGTGCAG”: the binding signal is 3200 fluorescence intensity (a.u.). The result for “GCGCCGCCAGCCGCTACAGGTCAGCGGCAACAGCAGGTTCCGGAGTCACCTAGTGCAG” reads 29200 fluorescence intensity (a.u.); that for “TGCGCGTCCTGCTCGCCGCTGCCCTCGCTGAGGAGCTCTCCGGAGTCACCTAGTGCAG”, 63600 fluorescence intensity (a.u.). As for “TTGTTCTGTCGATCCATCGGTATCCTGGTCAATTGGCAAGCGGAGTCACCTAGTGCAG”, the binding signal was 3160 fluorescence intensity (a.u.). Regarding “TACGATGAGTCATTTATTGATTATTGTATTAATGTTCCTTCGGAGTCACCTAGTGCAG”, the binding signal was 11500 fluorescence intensity (a.u.).

These data come from article PMC7819943, “Rice protein-binding microarrays: a tool to detect cis-acting elements near promoter regions in rice”.
